Screening data (PubChem BioAssay)
Rows were chosen to be rich in hits. Some 4.5% of all compounds tested hit in one or more screens of this group.
Rpn11 block = Rpn11 (PSMD14) deubiquitinase inhibitors, primary screen, biochemical, fluorescence polarization, uHTS; 26S proteasome non-ATPase regulatory subunit 14 (Homo sapiens), O00487; human 26S proteasome, Ub4-pepOG fluorescence polarization; 20S core pre-blocked with epoxomicin; inhibition, % at 20 µM; hit rate 0.59% among 360,000; AID 588493, 2011;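 active = inhibition at 20 µM, scaled to each plate's controls, above about 33%, limit read from the data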
Target sequence (O00487 whole entry, looked up): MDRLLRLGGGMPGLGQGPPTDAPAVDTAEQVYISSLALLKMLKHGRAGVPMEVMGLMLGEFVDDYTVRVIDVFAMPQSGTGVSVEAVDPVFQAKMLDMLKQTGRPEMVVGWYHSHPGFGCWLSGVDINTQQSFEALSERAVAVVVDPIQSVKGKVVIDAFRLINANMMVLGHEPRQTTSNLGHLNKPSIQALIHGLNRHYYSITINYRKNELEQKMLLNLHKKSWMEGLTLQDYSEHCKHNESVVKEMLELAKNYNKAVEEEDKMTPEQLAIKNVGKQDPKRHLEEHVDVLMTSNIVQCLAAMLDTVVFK
TPT1 inhibitor = Candida albicans TPT1 enzyme inhibitors, primary screen, biochemical, fluorescence polarization. AID 1962, 2009. tRNA 2'-phosphotransferase TPT1 (Candida albicans SC5314). hit rate 0.81% among 300,000. inhibition, % at 5 µM. recombinant caTPT1, FP RNA substrate dephosphorylation;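 active = inhibition above the mean of all tested compounds plus 3 SD, set per screening campaign, cut at about 24% in these data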
dFosB act = activators of delta FosB homodimer, primary screen, biochemical, fluorescence polarization, TAMRA-CDK5 oligo, single point. purified delta FosB; percent of positive-control signal above neutral wells. Protein FosB (Mus musculus), P13346. hit rate 0.99% among 340,000. activation, % at 25 µM;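 active = mean activation above about 17%, with every replicate also reaching it, limit read from the data, passing the limit was not always enough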
NR3A LBD binder = binders of NR3A ligand-binding domain, primary screen, biophysical, differential scanning fluorimetry, uHTS | Glutamate receptor ionotropic, NMDA 3A (GRIN3A) ligand-binding domain | NR3A LBD differential scanning fluorimetry, Tm shift; 0% = protein alone, 100% = glycine-bound protein | Tm shift relative to glycine control, % at 25 µM | hit rate 2.5% among 340,000 | AID 1259313, 2017;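 active = melting temperature shift of at least 10% of the positive control shift, at one fixed dose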
EBNA-1 inhibitor = EBNA-1 DNA-binding inhibitors, primary screen, biochemical, fluorescence polarization | inhibition, % at 14.8 µM | hit rate 0.34% among 300,000; in the data active = inhibition above about 28%
ZTA DNA inh = blocks Epstein-Barr virus ZTA, an EBNA-1 counter-screen; hit rate 0.15% among 320,000; ZTA-DNA binding, fluorescence polarization; inhibition, % at 11 µM; in the data active = inhibition above about 33%
A number is an active result; i = inactive; nt = no result shown.

SMILES	Rpn11 block	TPT1 inhibitor	dFosB act	NR3A LBD binder	EBNA-1 inhibitor	ZTA DNA inh
O=C(N/N=C/c1cccc(O)c1)c1ccc(COc2ccccc2Br)cc1	i	i	i	35	i	i
O=C(Nc1cccc(-c2csc(Nc3cccc(C(F)(F)F)c3)n2)c1)c1ccccc1	i	i	i	29	i	i
C[C@@H]1CN([C@@H](C)CO)C(=O)CCCn2nncc2CO[C@@H]1CN(C)C(=O)Nc1ccccc1C(F)(F)F	i	nt	nt	nt	nt	nt
O=C(CCN1C(=O)/C(=C/c2ccccc2)SC1=S)NCCc1ccc(O)cc1	i	i	i	17	i	i
COc1ccc(NC(=S)NC(NC(=O)c2ccc(Cl)cc2Cl)C(Cl)(Cl)Cl)c([N+](=O)[O-])c1 (stereo not given)	i	i	i	11	i	i
O=C(O)c1ccccc1C(=O)Nc1ccc(Nc2ccc([N+](=O)[O-])cc2[N+](=O)[O-])cc1	i	i	i	10	i	i
Cc1c(/C=N/Nc2ccc([N+](=O)[O-])cn2)c2ccccc2n1Cc1ccccc1	i	i	i	i	i	i
C[C@@H](C(=O)NNC(=O)c1ccc(Cl)cc1)N1C(=O)C2CC=CCC2C1=O (stereo not given in full)	i	nt	i	i	nt	nt
Cc1ccc2c(c1)N(C(=O)CCC(=O)O)CCO2	i	i	i	i	i	i
Cc1cccc(OCC(=O)NCC(=O)N/N=C/c2ccc(O)cc2O)c1	i	i	17	i	i	i
Cc1ccc(OCCSc2nc3ccccc3n2CC(=O)O)c(C(C)C)c1	i	i	i	i	i	i
Cc1[nH][nH]c(=O)c1C(c1cc([N+](=O)[O-])ccc1O)c1c(C)[nH][nH]c1=O	i	i	i	10	i	i
COc1cc(C#Cc2c(-c3cncn3C)n(C)c3ccc(-c4ccc5cc[nH]c5c4)cc23)cc(OC)c1	i	nt	i	i	nt	nt
Oc1ccc(C2=NN(c3ccccc3)C(c3ccc(F)cc3)C2)cc1 (stereo not given)	i	i	i	20.5	i	i
CCOc1ccc(Nc2oc(-c3ccc(Cl)cc3)nc2C#N)cc1	i	i	i	i	i	i
Cc1cccc(NC(=O)c2cc(-c3ccccn3)nc3ccccc23)c1C	i	i	i	i	i	i
COc1ccccc1Nc1ccc([N+](=O)[O-])cc1N	i	i	i	i	i	i
Cc1sc2ncnc(Sc3nnnn3-c3ccc(Cl)cc3)c2c1C	i	i	i	i	i	i
CN(C)S(=O)(=O)c1cccc(NC(=O)COC(=O)c2cn(-c3ccccc3)nc2-c2ccccc2)c1	i	i	i	14	i	i
CCN(C(=O)CSC1=Nc2ccccc2C2CC=NN12)C1CCS(=O)(=O)C1 (stereo not given)	i	i	i	i	i	i
O=C(/C=C/c1cccs1)Nc1ccc(N2CCOCC2)c(S(=O)(=O)Nc2cc(Cl)ccc2Cl)c1	i	i	i	10.1	i	i
O=C(NCc1ccccc1)c1cnc(Cc2c[nH]c3ccccc23)c(I)c1	i	nt	nt	nt	nt	nt
Cn1c2ccccc2c(=O)c2cc(C#Cc3cccc(N)c3)ccc21	i	nt	i	22	nt	i
CCCc1c(C(=O)N/N=C/c2ccc(OCc3ccccc3)c(OC)c2)nnn1-c1nonc1N	i	i	i	12.5	i	i
COc1cccc(Nc2nc3ccc(OC)cc3s2)c1	i	i	i	29	i	i
Cc1ccc(-c2nnn(CC(=O)N(Cc3ccccc3)C(C(=O)NC(C)(C)C)c3ccncc3)n2)o1 (stereo not given)	i	i	i	14	i	i
O=S(=O)(Nc1nccs1)c1ccc(NS(=O)(=O)c2c(F)cc(F)c(Cl)c2F)cc1	i	nt	i	i	nt	nt
COc1ccc(NC(=O)c2cccc(S(=O)(=O)Nc3ccc(Br)cc3)c2)cn1	i	i	i	22	i	i
CCOC(=O)c1sc(Nc2nc3ccc(OC)cc3s2)cc1C	i	i	i	16	i	i
O=[N+]([O-])c1ccc(NC(=S)NCCc2ccc(F)cc2)cc1	i	i	i	30	i	i
